# Measurements from PubChem BioAssay.
# Values without a mark were called inactive. For some of these results: Potency and affinity values are given separately. Active and inactive are the calls of the source.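 Rule for the calls, unless noted: active = thallium flux through the channel raised or lowered by more than 3 SD from vehicle-only wells, actives on both sides; inactive = the rest.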
# Assays:
# F380Y = assay: modulators of BK channel variants, profiling panel, selectivity assay, cell-based, U2OS BacMam, thallium flux, beta subunits (AID 1259406); conditions: at 30 µM;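 note: initial slope of Thallos dye fluorescence rise after thallium is added; log ratio against the mean of 0.3% DMSO vehicle wells on the same plate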
# F380Y/beta1 = assay: as above; conditions: at 30 µM
# F380Y/beta2Delta = assay: as above; conditions: at 30 µM
# F380Y/beta4 = assay: as above; conditions: at 30 µM
# [1] = biological target: Calcium-activated potassium channel subunit alpha-1 (Homo sapiens) + Leucine-rich repeat-containing protein 26 (Homo sapiens) (UniProt Q12791+Q2I0M4); assay: as above; conditions: F380Y/Slo1WT/gamma1, at 30 µM
# Calcium-activated potassium channel subunit alpha-1 (Homo sapiens) + Leucine-rich repeat-containing protein 26 (Homo sapiens), sequence (Q2I0M4 whole entry, looked up, one chain of several): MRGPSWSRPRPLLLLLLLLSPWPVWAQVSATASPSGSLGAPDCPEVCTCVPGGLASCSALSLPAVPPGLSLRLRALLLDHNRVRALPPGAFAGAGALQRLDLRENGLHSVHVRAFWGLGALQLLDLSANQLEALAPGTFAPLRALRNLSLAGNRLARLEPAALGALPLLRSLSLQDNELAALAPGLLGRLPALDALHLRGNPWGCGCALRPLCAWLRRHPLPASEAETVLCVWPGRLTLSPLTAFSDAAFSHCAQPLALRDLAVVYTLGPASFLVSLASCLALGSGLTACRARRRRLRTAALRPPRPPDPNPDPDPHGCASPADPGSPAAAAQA
# R275C = assay: as above; conditions: at 30 µM
# R275C/beta1 = assay: as above; conditions: at 30 µM
# R275C/beta2Delta = assay: as above; conditions: at 30 µM
# R275C/beta4 = assay: as above; conditions: at 30 µM
# R275C/Slo1WT/beta2 = assay: as above; conditions: at 30 µM
# [2] = antimalarial activity against Dd2 strain (AID 2302;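 active = growth inhibition above 50% at the single 2 µM test dose, taken to imply half-maximal potency below 2 µM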;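 note: 0% = DMSO untreated growth and 100% = chloroquine plus artemisinin killed control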); conditions: P. falciparum Dd2 in RBCs, LDH growth readout, 72 h; at 2 µM; stronger effect = higher value
# [3] = HepG2 cytotoxicity, primary screen, cytotoxicity control for P. falciparum antimalarial project, cell-based, ATP luminescence (AID 2303;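 active = inhibition above 50%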;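 note: 0% = DMSO wells and 100% = digitonin-killed cells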); conditions: HepG2 viability, 24-48 h, at 10 µM, stronger effect = higher value
# [4] = biological target: L-lactate dehydrogenase (Plasmodium falciparum (isolate CDC / Honduras)) (UniProt Q27743); assay: PfLDH activity inhibition – cell lysate, 3D7 strain, counter-screen for P. falciparum growth inhibition project (AID 2304; call rule not given here;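 note: 0% = vehicle and 100% = reference inhibitor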); conditions: P. falciparum 3D7 crude extract, LDH APAD/NBT absorbance; at 2 µM; stronger effect = higher value
# L-lactate dehydrogenase (Plasmodium falciparum (isolate CDC / Honduras)), sequence (Q27743 whole entry, looked up): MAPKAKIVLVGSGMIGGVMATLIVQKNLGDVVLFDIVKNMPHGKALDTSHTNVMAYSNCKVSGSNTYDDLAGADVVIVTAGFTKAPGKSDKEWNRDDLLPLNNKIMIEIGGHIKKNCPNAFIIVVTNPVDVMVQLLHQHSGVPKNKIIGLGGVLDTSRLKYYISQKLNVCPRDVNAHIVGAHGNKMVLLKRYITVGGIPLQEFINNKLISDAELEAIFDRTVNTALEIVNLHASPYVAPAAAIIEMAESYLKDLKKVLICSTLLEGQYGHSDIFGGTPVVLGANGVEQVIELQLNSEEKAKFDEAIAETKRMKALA
# [5] = inhibition of 3D7 malaria parasite growth – strain 3D7 (AID 2306; call rule not given here;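 note: 0% = DMSO wells and 100% = chloroquine plus artemisinin control wells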); conditions: P. falciparum 3D7 erythrocytic growth, LDH absorbance, 72 h; at 2 µM; stronger effect = higher value
# [6] = biological target: Protein kinase 7 (PK7), Plasmodium falciparum 3D7 (PF3D7_0213400) (UniProt Q7YTF7); assay: inhibition of Plasmodium PK7 catalytic activity – biochemical, TCAMS antimalarial set, Kinase-Glo luminescence (AID 1159587; call rule not given here); conditions: recombinant PfPK7, Kinase-Glo ATP depletion luminescence
# Protein kinase 7 (PK7), Plasmodium falciparum 3D7 (PF3D7_0213400), sequence (Q7YTF7 1-343): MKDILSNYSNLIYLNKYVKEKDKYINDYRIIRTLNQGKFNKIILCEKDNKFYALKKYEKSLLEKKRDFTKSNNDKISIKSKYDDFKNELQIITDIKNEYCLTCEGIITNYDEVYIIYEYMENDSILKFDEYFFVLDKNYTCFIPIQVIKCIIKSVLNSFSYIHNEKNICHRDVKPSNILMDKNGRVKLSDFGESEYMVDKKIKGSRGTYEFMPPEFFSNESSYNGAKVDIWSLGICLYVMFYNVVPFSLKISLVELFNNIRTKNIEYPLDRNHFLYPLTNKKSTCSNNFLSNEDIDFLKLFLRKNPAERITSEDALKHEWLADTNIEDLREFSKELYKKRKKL
# [7] = biological target: Calcium-dependent protein kinase 4 (Plasmodium falciparum (isolate 3D7)) (UniProt Q8IBS5); assay: PfCDPK4 kinase inhibitors, biochemical, TCAMS library (AID 1159588; cut-off not given, nearly all actives have IC50 up to about 0.91 µM); conditions: recombinant PfCDPK4, Kinase-Glo ATP depletion luminescence
# Calcium-dependent protein kinase 4 (Plasmodium falciparum (isolate 3D7)), sequence (Q8IBS5 whole entry, looked up): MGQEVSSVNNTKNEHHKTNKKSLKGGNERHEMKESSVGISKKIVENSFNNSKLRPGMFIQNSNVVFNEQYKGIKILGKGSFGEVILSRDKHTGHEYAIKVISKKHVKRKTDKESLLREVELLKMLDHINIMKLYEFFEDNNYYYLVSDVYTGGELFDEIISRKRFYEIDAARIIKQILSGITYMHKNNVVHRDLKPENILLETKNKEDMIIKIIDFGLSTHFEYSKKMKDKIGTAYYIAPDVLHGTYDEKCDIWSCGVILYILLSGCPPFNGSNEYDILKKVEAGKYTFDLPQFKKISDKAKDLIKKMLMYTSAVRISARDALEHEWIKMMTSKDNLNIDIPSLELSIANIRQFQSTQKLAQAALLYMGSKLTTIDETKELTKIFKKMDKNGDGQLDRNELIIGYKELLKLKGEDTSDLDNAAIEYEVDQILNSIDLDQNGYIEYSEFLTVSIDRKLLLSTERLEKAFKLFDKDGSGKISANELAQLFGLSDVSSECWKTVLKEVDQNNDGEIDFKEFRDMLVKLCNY
SMILES,log fold change Tl+ flux (F380Y),log fold change Tl+ flux (F380Y/beta1),log fold change Tl+ flux (F380Y/beta2Delta),log fold change Tl+ flux (F380Y/beta4),log fold change Tl+ flux [1],log fold change Tl+ flux (R275C),log fold change Tl+ flux (R275C/beta1),log fold change Tl+ flux (R275C/beta2Delta),log fold change Tl+ flux (R275C/beta4),log fold change Tl+ flux (R275C/Slo1WT/beta2),growth inhibition [2],inhibition [3],inhibition [4] [%],growth inhibition [5],outcome [6],outcome [7]
CCCCC#Cc1ccc(C(=O)NNC(=O)Nc2ccccc2)o1,0.0775,-0.0382,0.0115,0.00448,-0.0213,0.0317,0.0182,-0.00673,-0.0333,0.023,–,–,–,–,–,–
NC(CS(=O)(=O)Cc1ccco1)=NO,0.0416,0.0173,0.00572,0.019,-0.0714,-0.017,-0.00211,-0.0186,-0.0304,-0.0219,–,–,–,–,–,–
O=C(OCCSc1sccc1[N+](=O)[O-])c1ccc(Cl)cc1,-0.00334,-0.009,0.0128,-0.0285,-0.0095,0.0114,-0.0166,0.0149,-0.01,0.0278,–,–,–,–,–,–
Cn1cnc([N+](=O)[O-])c1Sc1cccs1,0.0486,0.0187,0.0459,0.0453,0.029,0.00916,0.0118,0.0288,0.0285,0.0293,–,–,–,–,–,–
COc1ccc(Nc2ncc(OC)c(Nc3ccccc3C(N)=O)n2)cc1N1CCN(C)CC1,–,–,–,–,–,–,–,–,–,–,96% (active),63% (active),0,100% (active),inactive,inactive
CN(C)C=NC(=O)c1sc(S(C)(=O)=O)c2c1CCC=C2,0.147 (active),0.036,-0.00643,0.00437,-0.0666,0.00156,-0.0344,0.00771,-0.00153,0.0518,–,–,–,–,–,–
Cc1ccc(S(=O)(=O)NC(=O)Nc2nc(-c3ccc(C)c(Cl)c3)c(C)s2)cc1,0.099,0.176 (active),0.0427,0.19 (active),0.156 (active),0.265 (active),0.24 (active),0.0622,0.211 (active),0.0547,–,–,–,–,–,–
CC(=NO)c1ccc2c(c1)C(C)(C)CCC2(C)C,-0.246 (active),-0.197 (active),-0.444 (active),-0.152 (active),-0.146 (active),-0.00509,0.0184,-0.00725,-0.0253,-0.0443,–,–,–,–,–,–
O=C(NCc1ccc2c(c1)OCO2)C1CCN(C(=O)OCc2ccccc2)CC1,0.035,-0.0838 (active),-0.059,-0.064,0.019,0.0676,0.0117,-0.0269,-0.0162,0.0194,–,–,–,–,–,–
NS(=O)(=O)c1cccc(NC(=O)c2cccnc2Oc2ccccc2)c1,-0.000714,0.008,0.0103,-0.015,-0.0607,-0.0268,-0.0191,0.01,0.00433,-0.0182,–,–,–,–,–,–
CCOC(=O)c1c[nH]n2c(=O)c3c(nc12)CCC3,0.0447,0.0491,0.00798,-0.00836,-0.00512,-0.0014,0.00358,0.00309,0.0387,-0.0235,–,–,–,–,–,–
O=S1(=O)CC(N2CCOCC2)c2ccccc21 (stereo unspecified),-0.0264,-0.00462,0.0333,0.00745,0.00701,-0.00299,0.0226,0.00722,0.00198,-0.0351,–,–,–,–,–,–
CC(C)(C)NC(=S)NNc1c(Cl)cncc1Cl,-0.00302,-0.0136,-0.0137,-0.0352,-0.035,0.0328,0.0635,0.00425,-0.00379,0.0133,–,–,–,–,–,–
CCc1cc(C(=O)c2ccc(OC)cc2)c(NC(=O)CN2CCN(C)CC2)s1,-0.0314,-0.0083,-0.00202,-0.0121,0.0213,-0.0119,-0.00614,0.00802,0.0372,-0.00941,–,–,–,–,–,–
